Molecules are shown by their SMILES. Out of some 320,000 compounds screened, about 1,000 (0.31%) were called active. The sample holds actives, similar compounds and a random draw of the others, so the mix is not that of the screen. Values without a mark were called inactive.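 Rule for the calls: active = activation above the mean of all tested compounds plus 3 SD, cutoff set per screening run (cut at about 20% in these data); inactive = the rest.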

The target in this assay is Oxytocin receptor (Homo sapiens) (UniProt P30559). Kind of assay: oxytocin receptor activation by calcium flux – fluorescence, CHO-OTR cells, Fluo-8 calcium, primary screen (AID 2435).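 Note: peak over basal fluorescence ratio from a 100 s FLIPR kinetic read.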 Particulars: Fluo-8 calcium fluorescence, at 3 µM, active compounds read high. In general terms: Calcium assays in cells follow changes in intracellular calcium, usually with a dye or a luminescent sensor.
Chain of Oxytocin receptor (Homo sapiens) (P30559 whole entry, looked up): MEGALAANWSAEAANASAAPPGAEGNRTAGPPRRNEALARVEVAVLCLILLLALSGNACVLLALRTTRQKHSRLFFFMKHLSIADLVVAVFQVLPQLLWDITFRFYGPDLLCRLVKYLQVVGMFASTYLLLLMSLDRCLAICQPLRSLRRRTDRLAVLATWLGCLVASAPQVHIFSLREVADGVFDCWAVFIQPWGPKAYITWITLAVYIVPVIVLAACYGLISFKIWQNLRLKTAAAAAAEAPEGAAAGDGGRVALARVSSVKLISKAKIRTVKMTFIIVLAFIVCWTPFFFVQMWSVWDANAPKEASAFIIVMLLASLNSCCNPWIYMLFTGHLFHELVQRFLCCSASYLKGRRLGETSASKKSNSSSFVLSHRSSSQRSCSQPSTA
As for `CC(Cc1ccccc1)NCCC(c1ccccc1)c1ccccc1` (stereo not given), the activation is 23.9% (active).

For the compound `CC(=O)NC(=O)NC(C)Cc1ccccc1` (stereo not given), the activation is -0.72%.

Consider `O=C(c1cc2nc(-c3ccccc3)cc(-c3ccccc3)n2n1)N1CCC2(CC1)OCCO2`, for which the activation is -2.27%.

With `O=C(Cc1ccc(Cl)cc1)NCCN1CCN(C(=O)Cc2ccc(Cl)cc2)CC1`, the activation was 1.31%.

In the case of `CC(Cc1ccccc1)NC=O` (stereo not given), the activation is -0.34%.

The values above are taken from PubChem BioAssay AID2435 (The Scripps Research Institute Molecular Screening Center, 2010).
